Data: the supplement of paper PMC11732987, “Enantioselective OTUD7B fragment discovery through chemoproteomics screening and high-throughput optimisation” (Communications Chemistry, 2025)

How the values were obtained:
Assay in all cases: log2 ratio of Biotin-Ahx-Ub-VS probe labelling (fragment/DMSO); higher = less target engagement (more negative = stronger competition), active = hit call of the paper (q ≤ 0.05, log2 ratio ≤ -1)
Settings in all cases: compound concentration: 200 uM; treatment time: 3 h
USP16 = USP16 (UniProt Q9Y5T5)
Procedure, shortened: (§1)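 Labelled DUBs from HEK293T lysate were NeutrAvidin-enriched, digested with LysC and trypsin, and run by diaPASEF LC-MS/MS. Before that, each 495 µg sample in Tris/CHAPS/IGEPAL buffer with protease inhibitors was treated in triplicate with fragment at 200 µM or vehicle for 3 h, then with Biotin-Ahx-Ub-VS at 0.5 µM final for 1 h. Values are average log2 ratios of fragment over vehicle by unpaired t-test, based on global-median-normalised Spectronaut label-free quantities from proteins with ≥2 unique peptides.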

USP19 = biological target: T1, USP19 (UniProt O94966)
T1 sequence (whole entry): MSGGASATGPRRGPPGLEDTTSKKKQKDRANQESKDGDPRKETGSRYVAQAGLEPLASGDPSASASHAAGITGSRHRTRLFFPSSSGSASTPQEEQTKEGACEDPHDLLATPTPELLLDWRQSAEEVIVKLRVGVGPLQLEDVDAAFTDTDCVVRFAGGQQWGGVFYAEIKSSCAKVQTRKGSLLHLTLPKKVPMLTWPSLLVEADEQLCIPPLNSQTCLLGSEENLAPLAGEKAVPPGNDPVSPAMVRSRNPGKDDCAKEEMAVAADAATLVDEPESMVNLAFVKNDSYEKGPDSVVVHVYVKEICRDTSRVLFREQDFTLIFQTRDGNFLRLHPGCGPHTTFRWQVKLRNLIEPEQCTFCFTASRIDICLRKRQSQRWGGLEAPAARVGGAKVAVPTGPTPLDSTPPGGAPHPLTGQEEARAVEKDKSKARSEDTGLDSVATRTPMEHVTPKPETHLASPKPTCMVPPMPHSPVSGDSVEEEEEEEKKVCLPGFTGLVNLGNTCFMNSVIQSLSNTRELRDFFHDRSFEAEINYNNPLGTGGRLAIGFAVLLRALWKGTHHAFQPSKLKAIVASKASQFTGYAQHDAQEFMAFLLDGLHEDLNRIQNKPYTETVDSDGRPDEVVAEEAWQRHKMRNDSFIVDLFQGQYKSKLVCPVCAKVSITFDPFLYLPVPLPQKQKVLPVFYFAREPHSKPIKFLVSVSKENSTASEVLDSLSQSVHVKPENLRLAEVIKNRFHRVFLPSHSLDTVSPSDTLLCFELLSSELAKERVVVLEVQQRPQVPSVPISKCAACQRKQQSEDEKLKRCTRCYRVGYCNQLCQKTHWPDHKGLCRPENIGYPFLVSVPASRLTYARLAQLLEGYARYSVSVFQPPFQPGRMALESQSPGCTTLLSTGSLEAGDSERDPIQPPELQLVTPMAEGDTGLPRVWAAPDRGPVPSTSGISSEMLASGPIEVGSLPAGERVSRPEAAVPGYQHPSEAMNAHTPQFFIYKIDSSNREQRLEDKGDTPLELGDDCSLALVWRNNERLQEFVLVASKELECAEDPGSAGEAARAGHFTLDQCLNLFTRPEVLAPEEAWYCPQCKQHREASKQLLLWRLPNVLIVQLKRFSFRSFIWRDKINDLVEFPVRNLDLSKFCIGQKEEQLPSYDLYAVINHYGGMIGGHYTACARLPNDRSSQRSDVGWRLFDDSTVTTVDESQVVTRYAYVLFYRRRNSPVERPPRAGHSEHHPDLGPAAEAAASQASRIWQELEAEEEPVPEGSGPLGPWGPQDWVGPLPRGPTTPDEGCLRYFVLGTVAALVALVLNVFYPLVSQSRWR
Procedure, shortened: as §1

USP24 = USP24 (UniProt Q9UPU5)
Procedure, shortened: as §1

USP25 = biological target: T2, USP25 (UniProt Q9UHP3)
T2 sequence (whole entry): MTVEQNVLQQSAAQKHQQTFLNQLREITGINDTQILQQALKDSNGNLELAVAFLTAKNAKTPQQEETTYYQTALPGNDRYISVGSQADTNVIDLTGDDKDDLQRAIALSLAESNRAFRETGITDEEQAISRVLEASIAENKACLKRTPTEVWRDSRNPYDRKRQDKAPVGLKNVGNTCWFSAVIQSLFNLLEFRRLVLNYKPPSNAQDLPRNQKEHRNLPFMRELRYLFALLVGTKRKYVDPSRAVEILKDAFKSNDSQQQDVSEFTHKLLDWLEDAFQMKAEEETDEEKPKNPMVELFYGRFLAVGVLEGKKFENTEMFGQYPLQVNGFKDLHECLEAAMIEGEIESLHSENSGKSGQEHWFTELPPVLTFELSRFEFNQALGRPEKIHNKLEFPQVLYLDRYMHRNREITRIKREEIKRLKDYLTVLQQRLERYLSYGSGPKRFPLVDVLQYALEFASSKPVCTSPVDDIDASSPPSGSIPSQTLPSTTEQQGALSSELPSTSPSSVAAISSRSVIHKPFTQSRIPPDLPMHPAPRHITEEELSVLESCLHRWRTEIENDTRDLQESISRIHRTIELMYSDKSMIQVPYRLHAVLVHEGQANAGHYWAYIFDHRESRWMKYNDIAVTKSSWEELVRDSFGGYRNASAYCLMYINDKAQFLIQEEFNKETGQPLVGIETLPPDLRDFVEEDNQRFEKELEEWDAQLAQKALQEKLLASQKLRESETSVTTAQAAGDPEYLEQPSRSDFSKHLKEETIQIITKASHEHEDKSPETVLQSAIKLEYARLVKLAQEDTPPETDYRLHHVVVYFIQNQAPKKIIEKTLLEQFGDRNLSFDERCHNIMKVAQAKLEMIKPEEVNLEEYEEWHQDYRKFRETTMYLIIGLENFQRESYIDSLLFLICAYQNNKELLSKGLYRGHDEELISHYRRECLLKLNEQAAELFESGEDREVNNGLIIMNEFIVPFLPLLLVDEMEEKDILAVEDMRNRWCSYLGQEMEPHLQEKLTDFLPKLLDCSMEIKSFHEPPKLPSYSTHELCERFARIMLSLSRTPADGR
Procedure, shortened: as §1

USP28 = biological target: T3, USP28 (UniProt Q96RU2)
T3 sequence (whole entry): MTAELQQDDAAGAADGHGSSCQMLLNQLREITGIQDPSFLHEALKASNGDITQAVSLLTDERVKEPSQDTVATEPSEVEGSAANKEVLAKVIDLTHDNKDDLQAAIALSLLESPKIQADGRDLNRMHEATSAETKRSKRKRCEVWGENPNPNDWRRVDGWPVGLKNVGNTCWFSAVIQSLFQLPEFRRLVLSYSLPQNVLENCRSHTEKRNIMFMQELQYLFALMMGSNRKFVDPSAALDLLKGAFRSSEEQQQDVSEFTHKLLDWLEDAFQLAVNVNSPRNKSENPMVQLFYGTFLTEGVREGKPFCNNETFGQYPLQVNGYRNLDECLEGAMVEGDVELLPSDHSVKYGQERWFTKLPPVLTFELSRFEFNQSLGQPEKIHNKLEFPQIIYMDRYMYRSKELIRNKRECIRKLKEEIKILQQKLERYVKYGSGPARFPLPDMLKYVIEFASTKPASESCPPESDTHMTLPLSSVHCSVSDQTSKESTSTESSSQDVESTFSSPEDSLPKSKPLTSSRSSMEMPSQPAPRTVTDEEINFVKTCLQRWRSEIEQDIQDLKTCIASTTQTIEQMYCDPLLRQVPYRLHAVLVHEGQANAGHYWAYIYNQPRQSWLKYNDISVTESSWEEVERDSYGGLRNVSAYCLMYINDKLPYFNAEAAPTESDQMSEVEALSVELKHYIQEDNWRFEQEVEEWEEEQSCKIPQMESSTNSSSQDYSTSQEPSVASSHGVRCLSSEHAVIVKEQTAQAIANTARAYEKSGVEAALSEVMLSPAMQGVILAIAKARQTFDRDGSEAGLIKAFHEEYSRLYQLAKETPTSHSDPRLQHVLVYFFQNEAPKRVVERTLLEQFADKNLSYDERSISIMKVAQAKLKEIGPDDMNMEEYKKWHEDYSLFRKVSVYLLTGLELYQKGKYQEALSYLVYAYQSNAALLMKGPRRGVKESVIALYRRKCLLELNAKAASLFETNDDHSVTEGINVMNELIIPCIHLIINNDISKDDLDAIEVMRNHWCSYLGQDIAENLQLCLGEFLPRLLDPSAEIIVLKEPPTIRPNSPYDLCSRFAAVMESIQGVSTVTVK
Procedure, shortened: as §1

Measured: log2 ratio of Biotin-Ahx-Ub-VS probe labelling

Sequence of USP24 (Q9UPU5 whole entry): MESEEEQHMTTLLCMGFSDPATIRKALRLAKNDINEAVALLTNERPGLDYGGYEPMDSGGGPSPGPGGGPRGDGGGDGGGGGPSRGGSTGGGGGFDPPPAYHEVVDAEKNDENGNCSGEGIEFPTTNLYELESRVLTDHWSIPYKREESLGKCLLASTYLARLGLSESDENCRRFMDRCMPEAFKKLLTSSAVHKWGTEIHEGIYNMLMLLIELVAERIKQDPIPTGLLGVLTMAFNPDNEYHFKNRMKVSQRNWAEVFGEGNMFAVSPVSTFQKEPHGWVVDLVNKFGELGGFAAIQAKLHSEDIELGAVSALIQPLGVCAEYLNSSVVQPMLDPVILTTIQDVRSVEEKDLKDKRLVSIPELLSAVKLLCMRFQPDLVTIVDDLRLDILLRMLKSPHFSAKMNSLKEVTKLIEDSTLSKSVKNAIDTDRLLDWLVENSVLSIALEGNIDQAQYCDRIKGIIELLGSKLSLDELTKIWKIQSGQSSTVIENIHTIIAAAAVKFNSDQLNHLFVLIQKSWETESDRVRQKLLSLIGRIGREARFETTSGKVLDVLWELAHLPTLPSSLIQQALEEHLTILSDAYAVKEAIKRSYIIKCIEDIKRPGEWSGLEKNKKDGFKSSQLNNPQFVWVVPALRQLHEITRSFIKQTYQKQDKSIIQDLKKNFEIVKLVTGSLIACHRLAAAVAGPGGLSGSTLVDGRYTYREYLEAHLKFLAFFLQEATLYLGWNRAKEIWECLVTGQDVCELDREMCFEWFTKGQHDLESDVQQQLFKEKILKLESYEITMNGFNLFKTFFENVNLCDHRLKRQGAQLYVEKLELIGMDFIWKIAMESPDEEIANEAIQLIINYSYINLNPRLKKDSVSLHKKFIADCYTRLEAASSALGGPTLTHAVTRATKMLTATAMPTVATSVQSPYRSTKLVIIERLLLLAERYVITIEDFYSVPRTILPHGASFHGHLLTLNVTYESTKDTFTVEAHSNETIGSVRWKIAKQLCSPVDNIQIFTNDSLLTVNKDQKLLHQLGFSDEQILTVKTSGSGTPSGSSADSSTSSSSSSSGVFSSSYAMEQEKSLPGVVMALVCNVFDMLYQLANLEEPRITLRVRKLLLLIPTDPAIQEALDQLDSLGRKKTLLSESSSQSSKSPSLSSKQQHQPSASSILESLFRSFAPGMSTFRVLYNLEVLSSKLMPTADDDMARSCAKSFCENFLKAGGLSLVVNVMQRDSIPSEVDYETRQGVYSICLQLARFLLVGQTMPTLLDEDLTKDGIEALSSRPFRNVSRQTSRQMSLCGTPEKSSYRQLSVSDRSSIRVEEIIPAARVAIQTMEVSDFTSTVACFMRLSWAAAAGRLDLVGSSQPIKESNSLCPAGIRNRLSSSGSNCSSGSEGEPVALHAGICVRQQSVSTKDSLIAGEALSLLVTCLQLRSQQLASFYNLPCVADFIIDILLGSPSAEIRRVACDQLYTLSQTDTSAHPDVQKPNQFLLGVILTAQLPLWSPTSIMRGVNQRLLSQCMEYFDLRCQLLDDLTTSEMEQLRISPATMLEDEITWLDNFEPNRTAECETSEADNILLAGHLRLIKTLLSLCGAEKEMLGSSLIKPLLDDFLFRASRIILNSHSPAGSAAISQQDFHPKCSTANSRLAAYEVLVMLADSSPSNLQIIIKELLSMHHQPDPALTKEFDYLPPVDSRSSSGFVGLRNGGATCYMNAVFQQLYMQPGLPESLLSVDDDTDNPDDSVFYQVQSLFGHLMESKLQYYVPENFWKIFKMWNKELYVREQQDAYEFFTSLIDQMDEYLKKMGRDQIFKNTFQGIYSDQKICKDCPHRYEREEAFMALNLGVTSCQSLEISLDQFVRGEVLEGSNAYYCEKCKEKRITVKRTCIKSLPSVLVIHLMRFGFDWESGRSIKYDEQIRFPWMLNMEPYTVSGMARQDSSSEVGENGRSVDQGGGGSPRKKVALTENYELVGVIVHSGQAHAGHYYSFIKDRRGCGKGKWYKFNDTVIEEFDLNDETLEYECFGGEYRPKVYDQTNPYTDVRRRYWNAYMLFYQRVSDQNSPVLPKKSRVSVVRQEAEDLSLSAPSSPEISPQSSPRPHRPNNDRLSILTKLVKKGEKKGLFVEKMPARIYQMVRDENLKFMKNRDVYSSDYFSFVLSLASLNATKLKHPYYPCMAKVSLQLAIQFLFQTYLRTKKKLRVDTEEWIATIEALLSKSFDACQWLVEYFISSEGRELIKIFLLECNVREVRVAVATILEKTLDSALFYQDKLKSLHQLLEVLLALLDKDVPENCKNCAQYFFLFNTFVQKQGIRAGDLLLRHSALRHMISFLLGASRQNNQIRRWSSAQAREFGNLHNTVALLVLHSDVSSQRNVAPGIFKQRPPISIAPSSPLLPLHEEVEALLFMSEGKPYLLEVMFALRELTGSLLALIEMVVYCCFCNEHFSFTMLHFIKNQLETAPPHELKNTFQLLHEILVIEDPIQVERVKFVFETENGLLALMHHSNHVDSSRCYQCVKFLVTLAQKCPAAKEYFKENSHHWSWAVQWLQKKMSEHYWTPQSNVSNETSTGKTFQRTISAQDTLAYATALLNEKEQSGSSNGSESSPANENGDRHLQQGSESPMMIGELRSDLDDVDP
Sequence of USP16 (Q9Y5T5 whole entry, looked up, the tested form may be a part): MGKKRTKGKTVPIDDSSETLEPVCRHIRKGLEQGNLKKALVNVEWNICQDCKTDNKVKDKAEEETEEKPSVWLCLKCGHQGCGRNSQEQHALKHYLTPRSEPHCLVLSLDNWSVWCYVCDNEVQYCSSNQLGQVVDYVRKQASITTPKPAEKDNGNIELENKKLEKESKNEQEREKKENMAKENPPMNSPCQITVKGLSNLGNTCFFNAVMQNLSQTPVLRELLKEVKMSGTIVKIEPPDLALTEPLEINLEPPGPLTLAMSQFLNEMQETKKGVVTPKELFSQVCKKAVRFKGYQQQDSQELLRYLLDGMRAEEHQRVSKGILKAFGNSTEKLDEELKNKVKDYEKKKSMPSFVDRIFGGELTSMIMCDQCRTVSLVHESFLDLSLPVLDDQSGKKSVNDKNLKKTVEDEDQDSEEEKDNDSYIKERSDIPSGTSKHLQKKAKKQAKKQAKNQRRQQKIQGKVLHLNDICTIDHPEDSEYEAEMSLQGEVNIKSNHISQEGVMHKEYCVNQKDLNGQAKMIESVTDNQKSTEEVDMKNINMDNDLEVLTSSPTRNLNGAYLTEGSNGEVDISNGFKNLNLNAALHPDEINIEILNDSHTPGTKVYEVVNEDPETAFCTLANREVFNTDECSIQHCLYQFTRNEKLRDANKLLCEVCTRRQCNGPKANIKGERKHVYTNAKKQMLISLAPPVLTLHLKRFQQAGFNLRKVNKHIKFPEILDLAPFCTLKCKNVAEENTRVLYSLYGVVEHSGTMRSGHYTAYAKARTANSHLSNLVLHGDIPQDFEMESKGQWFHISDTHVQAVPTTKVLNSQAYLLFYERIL

NC(=O)C(Cc1ccccc1)NC(=O)CCl (stereo not given)
inactive: USP16 0.0723 | USP19 -0.0793 | USP24 -0.0605 | USP25 -0.291 | USP28 -0.39
